Source: PubChem BioAssay
Most compounds without a hit are left out; they make up all but 9.3% or so of the library.
NPC1 prom act: activators of NPC1 promoter; Huh7 NPC1 promoter luciferase reporter, 24 h; Potency, µM (series often up to 9.22 µM), for the others: at the highest dose activation, actives largely listed as activators; 320,000 tested, 2.4% active; further: % of control where 0% means no effect; nearly all actives have a fitted effect of over 60% in size
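Cells: Huh7 expressing luciferase under the NPC1 promoter, 1500/well. Seeded 2 h, compound added, incubated 24 h at 37 °C. Luciferase reagent, 10 min ambient, then luminescence.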
ELG1 DNA repair: inhibitors of ELG1-dependent DNA repair in HEK293T cells; 330,000 tested, 2.3% active; Potency, µM (doses to about 46.1 µM), for the others: top-dose activity change, negative = inhibition, actives largely listed as inhibitors; AID 504467; HEK293T ELG1-luciferase reporter, luminescence, 16 h; DNA damage induced by 5-fluorouridine; further: on the % scale 0 is the no-effect control and ±100 the full control effect; nearly all actives have a fitted effect of over 55% in size
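In this reporter screen, reduction of luminescence relative to DMSO vehicle indicated activity. Compounds and 5-fluorouridine were added together to 2,000 cells per well, incubated for 16 hr at 37 °C, then developed with ONE-Glo.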
Rab9 promoter act: Rab9 promoter activation | Huh7 Rab9 promoter-luciferase reporter, luminescence, 24 h | 320,000 tested, 2.8% active | Potency, µM (highest dose often 9.22 µM), for the others: at the top dose activation, negative = inhibition, actives largely listed as activators; further: % of control where 0% means no effect; nearly all actives have a fitted effect of over 60% in size
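Quantitative HTS format; Huh7 Rab9-luciferase reporter cells (1500/well) receive compound 2 h post-plating, incubate 24 h at 37 °C, then get luciferase reagent for 10 min before luminescence reading.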
SMN2 splice enh: SMN2 splice variant enhancement; AID 1458; Potency, µM (titrated, usually from 46.1 µM), inactives show top-dose activity change, positive = activation, usual class: activators; 210,000 tested, 2.8% active; HEK293 SMN2-luciferase splicing reporter, luminescence, 30-36 h; further: % of control where 0% means no effect; nearly all actives have a fitted effect of over 55% in size
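HEK293 cells carry an SMN2 minigene-luciferase reporter in which exon 7 inclusion puts luciferase in frame. Cells were seeded at 2000 cells/well, attached for 10-12 hours, then exposed to compounds for 30-36 hours at 37C before ONE-Glo luminescence.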
FLuc modulator: firefly luciferase modulation, counter-screen for miR-21 project; P08659; purified FLuc, Km substrates, luminescence inhibition; Potency, µM (series often up to 57.5 µM), for inactives: top-dose activity change, negative = inhibition, actives largely listed as inhibitors; 360,000 tested, 6.9% active;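 further: plate controls were vehicle for no effect and reference inhibitor for full effect; nearly all actives have a fitted effect of over 55% in size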
Target sequence (P08659 whole entry, looked up): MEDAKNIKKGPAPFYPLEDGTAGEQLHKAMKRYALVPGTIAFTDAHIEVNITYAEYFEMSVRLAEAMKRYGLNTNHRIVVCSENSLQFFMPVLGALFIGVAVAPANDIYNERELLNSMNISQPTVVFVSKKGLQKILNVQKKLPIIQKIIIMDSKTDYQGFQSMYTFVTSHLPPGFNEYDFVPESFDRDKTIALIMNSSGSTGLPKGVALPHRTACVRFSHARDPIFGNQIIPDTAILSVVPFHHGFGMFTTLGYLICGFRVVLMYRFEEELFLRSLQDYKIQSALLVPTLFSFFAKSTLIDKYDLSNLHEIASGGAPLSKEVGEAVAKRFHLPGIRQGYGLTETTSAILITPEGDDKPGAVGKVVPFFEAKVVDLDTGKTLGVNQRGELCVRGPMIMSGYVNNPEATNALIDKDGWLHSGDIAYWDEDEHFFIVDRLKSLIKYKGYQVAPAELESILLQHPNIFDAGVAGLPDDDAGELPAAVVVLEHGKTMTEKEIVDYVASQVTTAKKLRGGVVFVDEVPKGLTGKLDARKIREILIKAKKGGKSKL
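Biochemical qHTS of compounds, final roughly 60 µM downward over six points, against 10 nM purified firefly luciferase using Km concentrations of substrates (10 uM D-luciferin, 10 uM ATP) in Tris acetate pH 7.5 buffer; luminescence output.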
ELG1 genotox: induces genotoxicity in HEK293T cells with luciferase-tagged ELG1; HEK293T ELG1-luciferase reporter, luminescence, 16 h; Potency, µM (top dose mostly 46 µM), for inactives: at the top dose activity change, positive = activation, actives largely listed as activators; 330,000 tested, 1.3% active; further: % of control where 0% means no effect; nearly all actives have a fitted effect of over 60% in size
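Cells (2,000/well) expressing the ELG1-luciferase fusion are dosed by pin tool and kept 16 hr at 37 °C, 5% CO2. Signal comes from ONE-Glo luciferase reagent after 30 min at room temperature.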
Active calls of the source: *; u = inconclusive; x = no result shown; [ ] = dose if it differs, or a comment. The call rests on the fitted dose curve; in most records, active means well fitted curve in the direction sought with a large enough effect; inconclusive means small, poorly fitted or top-dose-only effect, or another doubt; inactive means no such curve, though single readings can be large; an effect the other way counts as inactive or inconclusive. Potency means the concentration at half of the fitted maximal effect.

SMILES | NPC1 prom act | ELG1 DNA repair | Rab9 promoter act | SMN2 splice enh | FLuc modulator | ELG1 genotox
Cc1cccc2[nH]c3c(N4CCC5(CC4)OCCO5)ncnc3c12 | -10.7% | 16.4µM* | 1.8% | -25.5% | u | 2.9%
COC(=O)C(C)N1C(=O)S/C(=C\c2ccc(-c3ccc(C(=O)O)cc3C)o2)C1=O (stereo unspecified) | 2.82µM* | u | 2.24µM* | x | 16.9µM* | u
CCOC(=O)c1ccccc1NC(=O)c1cccc2c1C(=O)N(C1CCN(C(=O)OCC)CC1)C2 | -1.0% | 18.4µM* | -2.2% | -62.9% | -1.1% | -10.9%
Cc1c(-c2ccc(O)cc2)nc2nc(-c3ccccc3)c(-c3ccccc3)nn12 | -4.2% | u | -1.0% | x | 2.9% | 1.7%
COC(=O)CSc1nc2cc(C)cc(C)c2cc1C#N | u | u | 28.8% | 24.5% | -2.4% | 3.7%
C/C=N/NC(=O)c1cc(Br)ccc1O | 1.2% | 1.7% | -2.7% | -9.8% | 6.3% | -0.7%
COc1cc(NC(=O)c2cccs2)ccc1NC(=O)Cc1ccccc1 | -0.7% | u | 2.8% | x | u | -4.3%
Cc1ccc(C(=O)O)cc1-c1ccc(C=C2C(=O)c3ccccc3C2=O)o1 | -0.1% | -5.0% | -4.4% | 15.6% | 16.9µM* | -0.4%
C=C1CCC2C(CC2(C)C)C(=O)CCC1O (stereo unspecified) | x | x | x | -3.9% | x | x
c1ccc(-c2csc(-c3ccc(-c4csnn4)cc3)n2)cc1 | 28.6% | u | u | x | u | u
Cc1ccc(SCCSc2nc(C)cc(=O)[nH]2)cc1 | u | u | u | x | 5.36µM* | 23.1µM*
O=C(N/N=C/c1cccnc1)c1cc(C2CC2)nc2ccccc12 | -2.8% | 6.2% | -2.1% | x | 1.1% | -1.0%
O=C1/C(=C/c2cccs2)CCC/C1=C\c1cccs1 | 1.26µM* | u | 3.55µM* | x | 1.9µM* | u
Cc1ccc(NC(=S)N2CCCCCC2)cc1 | u | 0.0% | u | x | 8.49µM* | u
CSc1ccc(S(=O)(=O)N2CCC(C(=O)NCCN3CCOCC3)CC2)cc1 | -6.4% | 2.9% | 2.7% | x | 0.9% | -1.4%
COc1cccc(/C=C2\Oc3cc(OCC(=O)N4CCCC4)ccc3C2=O)c1OC | -3.5% | -18.6% | -1.5% | x | 9.53µM* | 1.8%
O=C(CCn1cnc2ccccc21)N/N=C/c1ccc(O)cc1 | -0.4% | -3.5% | -4.8% | -12.6% | u | 0.7%
O=C(Nc1ccccc1)c1ccn[nH]1 | 3.55µM* | u | 2.51µM* | 12.6µM* | 10.7µM* | u
CCC(C)NC(=O)c1cn(CC)c2ccc(S(=O)(=O)N(C)C)cc2c1=O (stereo unspecified) | -5.0% | u | -0.9% | 4.2% | 0.3% | 3.7%
Cc1ccc2c(c1)c1c(n2CC(O)CN2CCCCCC2)CCCC1 (stereo unspecified) | -1.8% | 5.8% | -1.4% | x | -2.1% | -3.5%
C/C(=N\NC(=O)CNc1ccc(F)cc1)c1cc2ccccc2o1 | 0.6% | -17.2% | 3.4% | -29.1% | u | -5.5%
CCCN(CCC)S(=O)(=O)c1ccc(C(=O)Nc2nnc(CSC)o2)cc1 | 1.6% | u | -10.9% | -48.9% | 0.2% | -11.7%
CCN(CC)c1ccc(/C=N/NC(=O)Nc2nonc2N)cc1 | 20.8% | u | 19.2% | u | 13.5µM* | 1.8%
O=C(Nc1nnc(Cc2ccccc2)s1)c1ccccc1 | 3.16µM* | u | u | x | -17.8% | u
COc1ccc(CC(=O)N/N=C/C=C/c2ccc3c(c2)OCO3)cc1OC | 1.3% | u | -0.1% | x | -6.4% | 2.6%
SMILES | NPC1 prom act | ELG1 DNA repair | Rab9 promoter act | SMN2 splice enh | FLuc modulator | ELG1 genotox
Cc1cc(C(F)(F)F)n(-c2nc(C(=O)NNS(=O)(=O)c3ccccc3[N+](=O)[O-])cs2)n1 | -4.9% | 5.8µM* | 1.2% | x | -19.3% | 0.5%
Cc1ccc(/C=N/NC(=O)c2n[nH]c3c2CCCC3)cc1 | u | u | -5.6% | x | 2.39µM* | 6.51µM*
CCSc1nnc(NC(=O)C2CCN(S(=O)(=O)c3c(C)c(C)cc(C)c3C)CC2)s1 | -5.8% | -9.6% | -3.0% | -4.0% | -0.8% | -0.5%
Cc1cc(C(=O)N/N=C/c2c(C)nn(-c3ccccc3)c2Cl)n[nH]1 | 28.9% | u | u | x | 7.57µM* | u
COc1ccc(OCCC(=O)N2CCOCC2)cc1 | 4.6% | u | -0.5% | 11.3% | 0.0% | 3.1%
COc1ccc2c(c1)c(CC(=O)Nc1cc(C)c(OC)c(C)c1)c(C)n2C(=O)c1ccc(Cl)cc1 | x | x | x | -2.8% | -12.6% | x
O=C(CSc1nc2ccccc2o1)Nc1cc(C(F)(F)F)ccc1N1CCOCC1 | -2.0% | -16.8% | -6.4% | -1.2% | -1.5% | -9.2%
O=C(O)CCn1cc(/C=C2\SC(=S)NC2=O)c(-c2ccccc2)n1 | -7.6% | -3.5% | -1.4% | 1.6% | u | 0.7%
Cc1ccc(C(=O)O/N=C(\N)c2ccccn2)c(Cl)c1 | u | u | 0.708µM* | x | 0.019µM* | u
COC(CN(C(=O)CCl)C(C(=O)NC1CCCCC1)c1ccc(Cl)cc1)OC (stereo unspecified) | -0.8% | 0.4% | -3.0% | -33.6%[1.84 µM] | 5.1% | -5.4%
Cc1ccccc1N1CCN(C2=NC(=O)/C(=C\c3cccs3)S2)CC1 | -0.6% | u | 11.0% | u | 9.53µM* | 1.0%
CCOc1ccc(OCCSc2nc(C)cc(=O)[nH]2)cc1 | u | u | u | 6.4% | 13.5µM* | u
Cc1ccc2nc(NC(=O)c3ccc(Cn4cc(Cl)cn4)o3)sc2c1 | 10.2% | 16.6% | 14.1% | -31.9% | 7.57µM* | 0.7%
COc1ccc(OCc2nnc(SCc3ccc(C(=O)O)cc3)o2)cc1 | -5.9% | u | -1.4% | x | -14.0% | 6.0%
C/C=C/c1ccc(OCCn2nnc3ccccc32)c(OC)c1 | 26.0% | u | u | x | 16.9µM* | u
CCOC(=O)c1sc(NC(=O)c2ccoc2C)c(C(N)=O)c1C | -1.3% | 8.2µM* | 1.5% | x | -2.4% | -5.6%
COc1ccc2c(Cl)c(C(=O)N/N=C/c3c(C)[nH]c4ccccc34)sc2c1 | 0.5% | 23.1µM* | 0.3% | x | -17.8% | 1.4%
Cc1oc(-c2ccc(Cl)cc2)nc1CN1CCCC(C(=O)NCc2ccccc2)C1 (stereo unspecified) | x | x | x | -18.5% | u | x
Cc1oc(C(N)=O)nc1-c1ccccc1 | -3.5% | 2.0% | 1.4% | x | 1.1% | -1.2%
COc1ccc(NC(=O)c2c(NC(=O)c3cccc(C)c3)sc3c2CCC3)cc1 | x | x | x | -7.1% | u | x
O=C(N/N=C/c1ccc(OC(F)F)cc1)c1ccc(Br)cc1 | -1.2% | -7.8% | 2.9% | 19.3% | u | 7.0%
O=C(COc1ccc(Cl)cc1)NNC(=O)c1cccnc1 | 0.6% | -14.4% | -1.7% | -12.7% | -5.9% | -0.1%
Cc1ccc(C2CCN(C(=O)Nc3ccc(Cl)c(Cl)c3)C2)cc1 (stereo unspecified) | x | x | x | x | 4.78µM* | x
